Test results as given in PubChem BioAssay AID1159580 (chemical genetic matrix, 2015).
About 2,000 (36%) of roughly 5,500 compounds were called active. Not shown: some 18% with an inconclusive outcome. No stated cut-off is given here; in the data, active means normalized growth mostly below about 0.91 (no sharp cut-off); inconclusive means no clear call, values can overlap the other calls; inactive means mostly above about 0.92. The list shows a part of the results.

Assay: chemical genetic growth profiling, strain panel (AID 1159580);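 further: tested at 20 µM; growth read once vehicle control cultures reached saturation at 30 °C; 1 = growth at the plate median or of vehicle wells; lower values mean less growth of the strain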
Details: S. cerevisiae deletion strains, growth OD

Measured: normalized growth

CC(C)CCCC(C)[C@H]1CCC2C3CC[C@H]4CC(=O)CC[C@]4(C)C3CC[C@@]21C (some centres not stated)
inactive: locus YAL021C, strain ccr4, active compounds read low 0.957 | locus YAL026C, strain drs2, active compounds read low 1 | locus YAL030W, strain snc1, active compounds read low 0.996 | locus YBL061C, strain skt5, active compounds read low 0.998 | locus YBR009C, strain hhf1, active compounds read low 1.03 | locus YBR023C, strain chs3, active compounds read low 0.989 | locus YBR171W, strain sec66, active compounds read low 0.991 | locus YBR231C, strain swc5, active compounds read low 1.01 | locus YBR279W, strain paf1, active compounds read low 0.997 | locus YCL011C, strain gbp2, active compounds read low 0.975 | locus YCL016C, strain dcc1, active compounds read low 0.995 | locus YCL061C, strain MRC1, active compounds read low 0.977 | locus YCL069W, strain vba3, active compounds read low 0.992 | locus YCR088W, strain abp1, active compounds read low 0.982 | locus YDL005C, strain med2, active compounds read low 0.986 | locus YDL040C, strain nat1, active compounds read low 0.984 | locus YDR001C, strain nth1, active compounds read low 0.987 | locus YDR069C, strain doa4, active compounds read low 0.993 | locus YDR137W, strain rgp1, active compounds read low 0.958 | locus YDR159W, strain sac3, active compounds read low 0.984 | locus YDR195W, strain ref2 0.974 | locus YDR297W, strain sur2, active compounds read low 0.983 | locus YDR334W, strain swr1, active compounds read low 0.96 | locus YDR335W, strain msn5, active compounds read low 0.97 | locus YDR392W, strain spt3, active compounds read low 0.97 | locus YEL003W, strain gim4, active compounds read low 0.981 | locus YEL037C, strain rad23, active compounds read low 0.987 | locus YEL061C, strain CIN8 (second series), active compounds read low 0.98 | locus YER015W, strain faa2, active compounds read low 1.02 | locus YER016W, strain bim1, active compounds read low 0.985 | locus YER111C, strain swi4, active compounds read low 0.995 | locus YER155C, strain BEM2 (second series), active compounds read low 1.01 | locus YFR010W, strain ubp6, active compounds read low 0.969 | locus YGL167C, strain pmr1, active compounds read low 0.998 | locus YGL173C, strain kem1, active compounds read low 0.988 | locus YGL227W, strain vid30, active compounds read low 0.994 | locus YGL240W, strain doc1, active compounds read low 1.03 | locus YGL253W, strain hxk2, active compounds read low 0.984 | locus YHR013C, strain ard1, active compounds read low 0.972 | locus YHR027C, strain rpn1, active compounds read low 0.986 | locus YHR142W, strain chs7, active compounds read low 0.93 | locus YJL092W, strain hpr5, active compounds read low 0.961 | locus YJL095W, strain BCK1 (second series), active compounds read low 1.01 | locus YJL115W, strain asf1, active compounds read low 0.971 | locus YJL129C, strain trk1, active compounds read low 0.935 | locus YJL154C, strain vps35, active compounds read low 0.992 | locus YJL164C, strain tpk1, active compounds read low 0.979 | locus YJL166W, strain qcr8, active compounds read low 0.992 | locus YJL187C, strain SWE1, active compounds read low 0.991 | locus YKL160W, strain elf1, active compounds read low 0.963 | locus YKR026C, strain gcn3, active compounds read low 0.991 | locus YKR091W, strain srl3, active compounds read low 0.984 | locus YLL001W, strain dnm1, active compounds read low 0.987 | locus YLL026W, active compounds read low 0.997 | locus YLL041C, strain sdh2, active compounds read low 0.979 | locus YLR027C, strain aat2, active compounds read low 0.988 | locus YLR221C, strain rsa3, active compounds read low 0.962 | locus YLR258W, strain gsy2, active compounds read low 1.01 | locus YLR262C, strain YPT6 (second series), active compounds read low 1 | locus YLR320W, strain mms22, active compounds read low 0.993 | locus YLR342W, strain FKS1, active compounds read low 0.993 | locus YLR357W, strain rsc2, active compounds read low 0.996 | locus YLR370C, strain arc18, active compounds read low 0.98 | locus YLR384C, strain iki3, active compounds read low 0.996 | locus YML120C, strain ndi1, active compounds read low 0.949 | locus YMR058W, strain fet3, active compounds read low 0.973 | locus YMR125W, strain sto1, active compounds read low 0.981 | locus YMR129W, active compounds read low 0.957 | locus YMR205C, strain PFK2, active compounds read low 1.02 | locus YMR231W, strain pep5, active compounds read low 0.985 | locus YNL071W, strain lat1, active compounds read low 0.989 | locus YNL209W, strain ssb2, active compounds read low 0.992 | locus YNL248C, strain rpa49, active compounds read low 0.935 | locus YNL322C, strain KRE1 (second series), active compounds read low 0.981 | locus YNR049C, strain mso1, active compounds read low 0.986 | locus YOR001W, strain rrp6, active compounds read low 0.941 | locus YOR070C, strain gyp1, active compounds read low 0.994 | locus YOR080W, strain dia2, active compounds read low 0.976 | locus YOR083W, strain WHI5, active compounds read low 0.952 | locus YOR106W, strain vam3, active compounds read low 0.974 | locus YOR265W, strain rbl2, active compounds read low 0.989 | locus YOR270C, strain vph1, active compounds read low 0.981 | locus YOR290C, strain snf2, active compounds read low 0.976 | locus YPL051W, strain arl3, active compounds read low 0.975 | locus YPL078C, strain atp4, active compounds read low 0.949 | locus YPL106C, strain sse1, active compounds read low 1.01 | locus YPL240C, strain hsp82, active compounds read low 0.987
